Hit rate of the full screen: of about 48,000 compounds, about 13,000 (27%) showed an effect of 50% or more. The list shows a part of the results.
tested on: Wolbachia pipientis; experiment: Anti-Wolbachia Cell-Based Screen; format: functional; set-up: scale not given: in the data most compounds retested in dose-response had high values; conditions: 5 µM

| SMILES | Percent Effect [%] |
| --- | --- |
| Cc1cc(NC(=O)CCN(CC2CCOC2)C2CC2)no1 (stereo not given) | 14.41 |
| CCOc1ccnc(N2CCN(Cc3ncccc3C)CC2)n1 | -12.42 |
| Cc1noc(C2CCN(C(C)c3nc(C4CC4)no3)CC2)n1 (stereo not given) | 2.218 |
| CCC(CC)C(=O)N1CCN(C)c2ncccc2C1 | -0.9461 |
| Cc1ccc(N2CCCC(N(C)Cc3noc(C4CC4)n3)C2)nn1 (stereo not given) | -34.27 |
| CN1CCN(C(=O)CC2CCN(CCc3ccccn3)CC2)CC1 | -2.122 |
| CN([C@@H]1CCC[C@@H](n2ccnc2)[C@@H]1O)S(=O)(=O)c1cn(C)cn1 | 87.13 |
| Cn1nc(Cn2ccnc2)c2c1CN(C(=O)c1ccc[nH]1)C2 | -17.57 |
| Cc1cnn(C2CCCN(C(=O)Cc3cn4ccccc4n3)C2)c1 (stereo not given) | 14.59 |
| CNC(=O)[C@H]1C[C@@H]2CN(C(=O)NC(C)C)C[C@H]1O2 | -20.87 |
| CCc1nc2c(NCC3COc4cc(OC)ccc4C3)ncnc2o1 (stereo not given) | -96.33 |
| COCCNC(=O)[C@H]1C[C@H]2OCC[C@H]2N(Cc2ccoc2)C1.O=C(O)C(F)(F)F | 2.424 |
| CC(=O)N1CCC(Oc2ccc(C#N)cc2)CC1 | -9.565 |
| O=C([C@H]1C[C@@H]2CN(c3ncc(F)cn3)C[C@H]1O2)N1CCOCC1 | 99.35 |
| NC(=O)CNC(=O)c1cc(Cn2cnc3ccccc32)[nH]n1 | -4.781 |
| Cc1ccc(CCN2CCCC23Cc2ccccc2CNC3=O)cc1 (stereo not given) | 109.3 |
| O=C(c1ccnnc1)N1CC[C@@H](O)[C@@H]1Cc1ccccc1 | 101.5 |
| COc1c(F)cc(F)cc1-c1nc2c([nH]1)CCNC2 | -0.5434 |
| Cc1cc(C)n(NC(=O)c2ccc(Cl)cc2Cl)c(=O)c1 | 111.9 |
| O=C(NC1CCCC1)NC1CCc2[nH]c(=O)ccc2C1 (stereo not given) | 2.289 |
| Cn1c(SCC2OCCc3ccccc32)n[nH]c1=O (stereo not given) | -11.92 |
| Cc1cc(C(=O)N2CCC(c3nccn3Cc3ccncc3)CC2)no1 | -16.29 |
| CC(Nc1cccc(CN2CCOC2=O)c1)C(=O)Nc1ccccc1F (stereo not given) | -4.647 |
| CC(C)Cc1noc(CN2CCCN(C(=O)c3cccc(Cl)c3)CC2)n1 | -52.16 |
| CCc1nnc2n1CCN(Cc1csc(-c3ccccc3)n1)C2 | -8.809 |

| SMILES | Percent Effect [%] |
| --- | --- |
| CCN(CC)CCCNCC1CCOC(C)(C)C1 (stereo not given) | 90.59 |
| Cc1nc(CN2Cc3nccn3CC(COCC3CC3)C2)cs1.O=C(O)C(F)(F)F (stereo not given) | -7.932 |
| CCc1ncnc2c1CCN(C(=O)Cc1ccccn1)CC2 | -1.286 |
| c1ccc(-n2ccc(CN3CCCCC3Cn3cncn3)n2)cc1 (stereo not given) | 140.8 |
| CCS(=O)(=O)CCNC1CCN(c2nc3ccc(Cl)cc3s2)CC1 | -46.95 |
| Cc1cnn(C2CN(Cc3nc(-c4cccnc4)no3)C2)c1 | 94.26 |
| Cc1cccc(-n2nc(CC(C)C)nc2CS(C)(=O)=O)c1 | 2.26 |
| CCC(=O)N1CCC(c2cncc(Oc3cccnc3)n2)CC1 | 118.9 |
| CN(C)c1cc(CC(NC(=O)C2CC2)c2ccccc2)nc(C2CC2)n1 (stereo not given) | 92.65 |
| O=C(C1CCOC1)N1CCN(Cc2cccnc2)c2ncccc2C1 (stereo not given) | 79.91 |
| Cc1nn(C)c(C)c1C1CCCN1Cc1cn2ccsc2n1 (stereo not given) | 7.69 |
| CCc1ncc(C(=O)N2CCC(O)(CN3CCOCC3)C(C)(C)C2)cn1 (stereo not given) | 21.42 |
| COCc1ncc(CN2C[C@@H](C(=O)O)[C@H](C(C)C)C2)cn1 | 0.5192 |
| O=C(c1ccc(O)c(Cl)c1)N1C[C@@H](CN2CCCCCC2)[C@@H](CO)C1 | -0.5835 |
| CNC(=O)N(Cc1c(F)cccc1F)C1CCCC1 | -10.49 |
| CC(C)(C)CC(=O)NS(=O)(=O)c1ccc(C#N)cc1C(F)(F)F | 82.77 |
| O=S1(=O)COCCN1Cc1ccc(F)c(C(F)(F)F)c1 | 116.1 |
| O=C(O)C(F)(F)F.O=C(O)C(F)(F)F.O=C(O)C(F)(F)F.O=C(O)c1cc2c(nc1-c1ccncc1)CCN(C1CCOC1)CC2 (stereo not given) | -8.005 |
| Cc1nn(C)c(C)c1C1CCCN1C(=O)Cc1cn2ccsc2n1 (stereo not given) | 10.74 |
| CCC1CCCN(CC(=O)Nc2oc(C)c3c(C)n[nH]c(=O)c23)C1 (stereo not given) | 7.246 |
| CCc1ncc(CN2C[C@@H]3C[C@@H](O)CN3C[C@@H]2Cc2ccccc2)cn1 | 90.44 |
| O=C(O)C(F)(F)F.O=C(c1ccco1)N1CCc2ncnc(Oc3cccnc3)c2CC1 | 1.407 |
| Cc1noc(C)c1CN1CCOC2(CCCN(c3ncccn3)C2)C1.O=C(O)C(F)(F)F (stereo not given) | 2.072 |
| CC(C)C(=O)Nc1ccc(Sc2nncn2C)c(Cl)c1 | 7.85 |
| Cc1[nH]ncc1C(=O)N1CCCC(n2cncn2)C1 (stereo not given) | -1.83 |

| SMILES | Percent Effect [%] |
| --- | --- |
| CCOc1cc(CNC(C)c2sccc2C)ccn1 (stereo not given) | 3.225 |
| CCO[C@H]1COC[C@@H]1NC(=O)c1c[nH]nc1C1CCCCC1 | -0.7852 |
| CC[C@@H](CO)Nc1nccc(-c2c[nH]c3cc(C(=O)OC)ccc23)n1 | 73.76 |
| COCCc1noc(CN2CCN(c3ccc(OC)cc3)C(=O)C2C)n1 (stereo not given) | 97.33 |
| CC(C)c1nc(C2CCCN2CCNS(C)(=O)=O)no1 (stereo not given) | 98.61 |
| O=C(Nc1cnn(CC(=O)N2CCCO2)c1)c1ccccc1 | 1.203 |
| Cn1cncc1CN1CCC2(CCCN2c2ncccn2)CC1.O=C(O)C(F)(F)F | 7.027 |
| N[C@H]1CC[C@@H](Nc2nccc(CCC(F)(F)F)n2)CC1 | 2.361 |
| COCCN1CC[C@@H]2O[C@@H](COCC(=O)N3CCCC3)CC[C@@H]21.O=C(O)C(F)(F)F | -7.716 |
| CCCN(Cc1cccnc1)C(=O)C1CCNC1 (stereo not given) | -6.629 |
| NC(=O)NCCC(=O)N1CCC(c2cc(-c3ccccc3Cl)n[nH]2)CC1 | -13.9 |
| CC(C)N(C)C(=O)c1ccc(Cl)c(NC(=O)C2CCC2)c1 | 2.877 |
| CN(Cc1ccon1)C(=O)C1CC(=O)N(Cc2cccnc2)C1 (stereo not given) | 3.448 |
| Cc1ccc(C(=O)N(C)Cc2c(C)noc2C)c(=O)[nH]1 | 0.555 |
| CCCc1ncc(CN(C)C2CCCN(CCc3ccccc3)C2)cn1 (stereo not given) | -21.26 |
| COc1ccccc1OC1CCN(c2nc(N)nc3[nH]cnc23)CC1 | -23.58 |
| CCN1CC(COc2ccccc2)Oc2ncccc2S1(=O)=O (stereo not given) | 122.7 |
| COc1cccc(-n2cc(CN(C)Cc3ccnc(C(C)C)n3)cn2)c1 | 92.54 |
| CC1N(CC2CC2)C(=O)COC12CCN(Cc1nccs1)CC2.O=C(O)C(F)(F)F (stereo not given) | -4.952 |
| Cc1nnc2ccc(NCC3(N4CCCCC4)CCOCC3)nn12 | -7.148 |
| c1cnc(NCc2n[nH]c3c2CCN(Cc2ccncc2)C3)nc1 | -7.099 |
| CCn1cc2c(n1)C(COCC1CC1)CN(C(=O)c1ccco1)C2 (stereo not given) | 0.7054 |
| Nc1nccnc1CC1CCCN(Cc2c[nH]c3ccccc23)C1 (stereo not given) | 102 |
| Cc1nc(C2CCCN(C(=O)c3csc(C)n3)C2)no1 (stereo not given) | -14.77 |
| Cc1occc1C(=O)N1CCOC2(CCCC2)C1 | 0.5411 |

| SMILES | Percent Effect [%] |
| --- | --- |
| O=C(O)C(F)(F)F.O=C1COC2(CCN(Cc3ccoc3)CC2)CN1CCn1cccn1 | 2.726 |
| CC(C)(C)c1ncc2c(n1)CN(C(=O)c1ccc(C#N)nc1)C2 | -2.492 |
| Cc1ccccc1CC(C)(C)NC(=O)c1cccc(OCC(N)=O)c1 | -9.051 |
| CO[C@H]1CCN(Cc2ccoc2)C[C@@H]1Cc1ccccc1.O=C(O)C(F)(F)F | 68.19 |
| CN(CCO)C(=O)c1coc(CN2CCN(c3ccccc3F)CC2)n1 | 24.23 |
| CC(C)Cc1noc(CN(C)C2CCCC2)n1 | -3.332 |
| CC(C)N1CCC(Cc2cnc(-c3cccc(C(=O)O)c3)cn2)C1 (stereo not given) | -8.094 |
| CN1CCC(N[C@@H]2CO[C@H](CNC(=O)c3cccs3)[C@H]2O)CC1 | -3.68 |
| CCc1ncc2c(n1)CN(C(=O)Cc1cc(OC)cc(OC)c1)C2 | -17.96 |
| Cc1cc(-n2cccn2)ccc1CN1CCOCC(CN(C)C)C1 (stereo not given) | -16.76 |
| O=S(=O)(c1ccc(F)cc1)n1cc(Cl)cn1 | 120.8 |
| Cc1cc(C)n(-c2cncc(NCCNC(=O)CC3CCCC3)n2)n1 | 5.332 |
| Cc1ccc(S(=O)(=O)NC[C@H]2OC[C@@H](NCc3cccnc3)[C@@H]2O)cc1 | -9.264 |
| Cc1cc(C(=O)N2CCCC2)ccc1NCc1nc(CC(C)C)no1 | 81.12 |
| CCCN1CC2(CCN(c3ccc(C(C)=O)cn3)CC2)CC1C(=O)O (stereo not given) | 10.16 |
| Cc1nn(C)c(Cl)c1C1CCCN1C(=O)c1ccc2nncn2c1 (stereo not given) | -0.8221 |
| CCN(CC)S(=O)(=O)c1ccc(C(F)(F)F)cc1C#N | -8.635 |
| CCc1c(C)nc(C)nc1N1CCC(NCCSc2nnnn2C)CC1 | 11.48 |
| CNC(=O)[C@@]12CCC3(CCN(S(C)(=O)=O)CC3)[C@@H]1CN(C(C)=O)C2 | 110.1 |
| c1coc(-c2nc(CN3CCn4c(nnc4C4CC4)C3)cs2)c1 | 21.52 |
| CS(=O)(=O)NCC1(c2ccccc2Br)CC1 | 1.161 |
| CC(=O)Nc1ccsc1C(=O)N1CC[C@@H]2CC[C@H](C1)N2C | -9.655 |
| N#CC1CCCN(c2nc(-c3ccccc3)nc3c2CCNCC3)C1 (stereo not given) | 6.584 |
| O=C(O)C(F)(F)F.O=C(c1cccnc1)N1CCC2(CCN(C(=O)N3CCCC3)CC2)C1 | 121.5 |
| CN(C(=O)CN1CCCC1Cc1ccccc1)c1ccccc1 (stereo not given) | 21.48 |

Source: ChEMBL document CHEMBL3988442, “University of Dundee, Small-Polar-MMV Screening Library” (2021)
